# Experimental data published in PubChem BioAssay (NCI).
# About 79,000 compounds went through this panel and 15% of them were active in at least one assay; those are over-represented in the sample as a whole. A number with no mark means an inactive call. The source made the active and inactive calls. Cut-off read from the data, not from the text of the source: active = growth inhibition above about 70%; inactive = the rest.
# Experiments:
# [1] = NCI Yeast Anticancer Drug Screen. Data for the rad50 strain (AID 155);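 note: 0% = growth of vehicle-only cultures of the same strain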; conditions: S. cerevisiae rad50 strain growth inhibition; at 50.0 µM; stronger effect = higher value
# How it was run: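 Compounds were tested on a yeast strain with an engineered DNA damage repair alteration; the reported value is growth inhibition normalised to vehicle treatment.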
# [2] = NCI Yeast Anticancer Drug Screen. Data for the mec2-1 strain (AID 157); conditions: S. cerevisiae mec2-1 strain, at 50.0 µM, stronger effect = higher value
# How it was run: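 Growth inhibition is read against vehicle-treated controls after compound exposure of the mec2-1 yeast strain, which is defective in DNA damage repair or cell cycle control.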
# [3] = NCI Yeast Anticancer Drug Screen. Data for the sgs1 mgt1 strain (AID 161);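 note: 0% = growth of cultures given vehicle only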; conditions: S. cerevisiae sgs1 mgt1 strain, at 50.0 µM, stronger effect = higher value
# How it was run: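 This yeast growth screen uses a strain with defined DNA-repair lesions; compound-treated growth is compared with vehicle-treated growth.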
# [4] = NCI Yeast Anticancer Drug Screen. Data for the cln2 rad14 strain (AID 165);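 note: 0% = growth equal to vehicle treated cultures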; conditions: S. cerevisiae cln2 rad14 strain, at 50.0 µM, stronger effect = higher value
# How it was run: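 Growth inhibition, relative to vehicle-treated controls, is the read-out. The test organism is a yeast strain with defined genetic alterations, cln2 rad14.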
# [5] = NCI Yeast Anticancer Drug Screen. Data for the bub3 strain (AID 167); conditions: S. cerevisiae bub3 mutant strain, at 50.0 µM, stronger effect = higher value
# How it was run: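 Growth of a checkpoint-deficient yeast mutant is measured after compound exposure. Values represent inhibition relative to vehicle.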
# [6] = NCI Yeast Anticancer Drug Screen. Data for the mlh1 rad18 strain (AID 175); conditions: S. cerevisiae mlh1 rad18 strain growth inhibition; at 50.0 µM; stronger effect = higher value
# How it was run: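 Cells of a genetically altered yeast strain, deficient in DNA damage repair, were treated with compound. Their growth was then compared with that of vehicle-treated cultures to give inhibition.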
Compound,growth inhibition [1],growth inhibition [2],growth inhibition [3],growth inhibition [4],growth inhibition [5],growth inhibition [6]
CCCCCCC(c1ccc(N(C)C)cc1)c1ccc(N(C)C)cc1,-6.95%,15.7%,-4.45%,13.1%,24.9%,29.9%
O=C(CC1=NC2NN(c3ccccc3)C(=O)C2=C1CC(=O)c1ccc(F)cc1)c1ccc(F)cc1 (centres undefined),40.2%,20.6%,23.2%,13.1%,5.65%,38.9%
CN(C)c1ccc(/C=C\C(O)c2ccccc2)cc1 (centres undefined),22.7%,11.3%,32.2%,7.6%,2.55%,42%
O=C(/C=C\c1ccccc1)Nc1c(Cl)cc(Cl)cc1Cl,0.65%,10.5%,9.05%,-8.75%,39.5%,23.3%
BrCCCCCOc1ccc(-c2c3ccccc3c(-c3ccc(OCCCCCBr)cc3)c3ccccc23)cc1,11.4%,18.1%,12.8%,0.05%,-12.9%,12.8%
CC(=O)CC(=O)C(F)(F)F,14%,-3.35%,-20.5%,9.8%,7.3%,4.75%
CCOC(=O)CCC(NC(=O)c1ccc(N=Cc2nc3ccccc3nc2-c2ccccc2)cc1)C(=O)OCC (centres undefined),4.35%,0.95%,6.8%,14.5%,11.8%,-7.7%
O=C1NC(=O)[C@H]2C3C=CC([C@@H]12)[C@@H]1C(=O)NC(=O)[C@H]31,41.7%,21.8%,-22.1%,7.8%,-28.7%,-47.6%
CSc1ccccc1C1CCCCCC1O (centres undefined),11%,12.8%,5.65%,12.8%,-30.6%,10.1%
c1ccc(-c2sc(-c3ccccc3)c3c2C2CCC3C2)cc1,-12.4%,6.05%,14%,29%,40.6%,-0.05%
COC1(OC)C[C@H](C)[C@@]23O[C@]24c2cc(O)c5c(c2N[C@H]3C#C/C=C\C#C[C@]14O)C(=O)c1ccccc1C5=O,87.7% (active),87.2% (active),88.8% (active),88% (active),89.3% (active),90.8% (active)
CC(=O)COc1cccc2ccccc12,-1.15%,-3.1%,-2.05%,-36.4%,-23.8%,-2.35%
CCOc1ncc(C(=O)c2ccc(C)cc2)c(OCC)n1,-8.55%,-20.4%,-6.2%,-58.9%,3.6%,-20.4%
Cc1cc(OCCOC(=O)Nc2ccccc2C(F)(F)F)cc(C)c1Cl,-7.6%,-5.2%,-3.35%,-44.4%,-3.5%,10.8%
O=C(Nc1ccccc1F)C(c1ccccc1)c1ccccc1,14.8%,8.95%,3.25%,-1.45%,11.8%,4%
c1cn2cnnc2n2cnnc12,-2.7%,-13%,-15.6%,-32%,-0.8%,-9.8%
CCOc1ccc(/C=C/c2ccc3ccccc3[n+]2C)cc1OCC,16.1%,9%,-5.3%,-14%,-1.35%,19.7%
CCCCCc1c(Cl)nc(Cl)nc1Cl,-14.2%,11.2%,12.3%,-38.8%,26.9%,-18.1%
COc1cc2ccc3c(c2cc1OC)CCc1cn[nH]c1-3,2.05%,3.4%,8%,27.4%,11.8%,9.45%
O=c1[nH]cc([N+](=O)[O-])c(=O)[nH]1,14.3%,13.1%,8.25%,14.7%,16.9%,11.2%

Compound,growth inhibition [1],growth inhibition [2],growth inhibition [3],growth inhibition [4],growth inhibition [5],growth inhibition [6]
O=[N+]([O-])c1cc(C2ON=C(c3ccccc3)N2C23CC4CC(CC(C4)C2)C3)ccc1Cl (centres undefined),-9.1%,10.2%,2.7%,16%,-0.85%,-8.2%
OCC(O)CS (centres undefined),-15.2%,0.1%,-4.8%,36.1%,-4.5%,-15.5%
CC(=O)Oc1ccc(C(c2ccccc2)c2ccccc2)c2ccccc12,-9.8%,-13.4%,-1.95%,2.85%,-52.8%,-18.9%
NCCNCC(O)CO (centres undefined),-2.4%,-18.6%,-21.4%,-9.5%,3.9%,6.15%
CCCCCCC(=O)C(N)Cc1ccccc1 (centres undefined),0.45%,-27.1%,3.7%,8.2%,-1.1%,20%
CC1CCC(=O)CN1Cc1ccccc1 (centres undefined),5.95%,4.45%,9.45%,-11.6%,22.4%,4.85%
COc1cc(/C=C/C(=N\NC(=S)NN)c2sc(NNC(C)=O)nc2C)ccc1O,22.5%,-4.5%,21.7%,9.1%,15.5%,19.2%
Cc1cc(=O)[nH]c(NNC(C#N)c2ccc([N+](=O)[O-])cc2)n1 (centres undefined),-18.5%,0.35%,-36.1%,-8.8%,-30.6%,-50.9%
O=C(O)CCC(=O)CC1CCCCC1,36.3%,15.9%,10.2%,39.1%,-8.45%,28.2%
CSc1nc(NC2OC(CO)C(O)C(O)C2O)c(C=O)c(=O)n1C (centres undefined),10%,-0.8%,10.3%,4%,2.45%,7.75%
O=C/C(=C(/Br)I)c1ccccc1,5.25%,2.85%,24.9%,8.7%,8.7%,-27.1%
C=CCN1C(=O)c2ccccc2S1(=O)=O,8.2%,-2.35%,-5.95%,-27.8%,-3.15%,3.55%
O=C(OC1(c2nccc3ccccc23)CCCN(Cc2ccccc2)C1)c1ccccc1 (centres undefined),28.9%,11.8%,15.9%,14.2%,-1.4%,24.1%
CCOC(=O)C(C(C)=O)C(c1ccc(OCc2ccccc2)c(C)c1)C(C(C)=O)C(=O)OCC (centres undefined),14.7%,3.9%,25.9%,27.1%,8.55%,19.9%
O=C1c2ccccc2C2NCCCN12 (centres undefined),-2.55%,-12.3%,-0.4%,-5.65%,-3.55%,0.9%
CC(C)C1OC2(CCCC2)OCC1(C)C (centres undefined),-10.2%,-19.4%,-10.4%,-21.8%,-4.7%,-1.1%
Cn1nnnc1CC(=O)O,1.3%,-12.9%,1.15%,-22.8%,-2.05%,-12.5%
CCCCCO/C=C/CN1CCOCC1,8.85%,15.2%,3.1%,-8.5%,11.8%,-3.2%
CCCCCCCC(=O)OCC1OC(n2cc(F)c(=O)[nH]c2=O)C(NC(=O)OCc2ccccc2)C(OC(=O)CCCCCCC)C1O (centres undefined),20.2%,4.05%,13.4%,14.3%,0.35%,38.3%
